# Data as given in PubChem BioAssay AID504832 (National Center for Advancing Translational Sciences (NCATS), 2011).
# Out of some 310,000 compounds screened, about 18,000 (5.8%) were called active. Another 22% or so got no clear call; they are omitted. Calls follow the shape of the dose curve; as a rule, active = well fitted inhibition curve with a large enough effect; inconclusive = small, poorly fitted or top-dose-only effect, or another doubt; inactive = no such curve, though single readings can be large or run the other way. Shown is part of a subset that was picked to be rich in actives.
# Test: Primary qHTS for delayed death inhibitors of the malarial parasite plastid, 48 hour incubation
# Details: P. falciparum luciferase growth in erythrocytes; series mostly up to 28.7 µM; activity change, negative = inhibition: at the top concentration
# Source text: The goal of this screen is to discover new antimalarial compounds that act by inhibiting the development of the apicoplast in the malarial parasite Plasmodium falciparum. The biochemical processes that make this organelle essential for erythrocytic stage parasites are not well understood. However, antibiotics such as azithromycin and tetracycline, which target the apicoplast translational machinery, have a potent antimalarial effect.
# We have developed a cell-based assay that measures parasite growth based on the expression of an integrated copy of a firefly luciferase reporter. To detect small molecules that cause this "delayed death" phenotype, erythrocytes infected with the luciferase-expressing parasites were incubated with compounds for either one or two generations, corresponding to 48 and 96 hours, respectively. Compounds that inhibit parasite growth in the second generation, but not the first, should be enriched in antimalarials that target the apicoplast. Growth inhibition is detected by a decrease in luciferase activity.
# Assay Provider: David Fidock and Eric Ekland, Columbia University
# Keywords: NIH Roadmap, MLPCN, MLI, MLSMR, qHTS, NCGC, qHTS, malaria, luciferase, viability
# Four microliters of culture medium (RPMI 1640 with 0.5% w/v Albumax (GIBCO), 24 mM sodium bicarbonate and 10 ug/mL gentamycin) were dispensed by a Multi-drop Combi into white solid 1536-well plates (Grenier) and 23 nL compound was added by a pin tool. Four microliters of infected erythrocytes (2% hematocrit, 0.1% parasitemia final concentration) in culture medium were dispensed and the plates incubated for 48 hours at 37 C in 5% CO2. Two microliters of luciferase detection reagent was added and luminescence was detected by a ViewLux (PerkinElmer) reader.
# % is scaled to controls: 0 for no effect and ±100 for the full control effect; potency is read from the fitted curve at half-maximal effect.
SMILES,"activity change, negative = inhibition",Potency
O=C(OCC(=O)N1CCCCCC1)c1cnc(Cl)c(Cl)c1,-3.82% (inactive),
Cc1nnc(SCC(=O)Nc2ccc(S(=O)(=O)Nc3ccc(Cl)nn3)cc2)s1,19.4% (inactive),
COc1ccc2oc(C(=O)OCC(=O)N(CC(C)C)c3c(N)n(Cc4ccccc4)c(=O)[nH]c3=O)c(C)c2c1,-15.5% (inactive),
CCc1cc(C(N)=O)c(NC(=O)c2ccc(OC)cc2)s1,64.5% (inactive),
COc1ccc(Cc2nc(-c3ccccn3)no2)cc1OC,54.6% (inactive),
Cc1nn(-c2ccccc2)c2sc(C(=O)N(Cc3ccco3)C(C)C(=O)NC(C)(C)C)cc12 (stereo unspecified),,11.7 µM (active)
O=C(O)c1cc([N+](=O)[O-])c(Nc2cccc3ccccc23)c([N+](=O)[O-])c1,27.2% (inactive),
CCCn1nc(NS(=O)(=O)c2ccccc2)c2cc3cc(C)ccc3nc21,8.29% (inactive),
O=C(CN(C(=O)c1csnn1)c1cccc(Cl)c1)NC1CCCC1,3.32% (inactive),
CN1C(=O)/C(=C/c2ccc(C(=O)NC3CCCC3)cc2)Oc2ccccc21,-20.2% (inactive),
CCN(CC(=O)Nc1c(F)cccc1F)C(=O)CN1c2cccc3cccc(c23)S1(=O)=O,12.2% (inactive),
CN(C)CCNC(=O)c1[nH]nc2c1CCc1ccccc1-2,44.2% (inactive),
COc1cccc(NC(=O)C/C(C)=N/NC(=O)C2CCCCC2)c1,7.61% (inactive),
Cc1ccc(-c2cc(C(F)(F)F)n3ncc(C(=O)N4CCCCC4c4cccnc4)c3n2)cc1 (stereo unspecified),,1.65 µM (active)
O=C(C(c1ccccc1)c1ccccc1)N1CCN(CC(O)COc2ccccc2)CC1 (stereo unspecified),,10.4 µM (active)
O=C(Nc1cccc(-n2cnnn2)c1)c1cccnc1,18.8% (inactive),

SMILES,"activity change, negative = inhibition",Potency
Clc1ccc2nc(-c3ccccc3)nc(C(Cl)Cl)c2c1,,10.4 µM (active)
O=C(NCc1ccco1)/C(=C/c1cccc([N+](=O)[O-])c1)NC(=O)c1ccco1,14.4% (inactive),
Cc1nc2ccccc2c(=O)n1Cc1ccc([N+](=O)[O-])cc1,6.4% (inactive),
COc1cc(/C=N/N2CCN(c3ccccc3)CC2)ccc1OC(C)=O,-1.15% (inactive),
CC1CCN(S(=O)(=O)c2ccc3c(c2)n(C)c(=O)n3C)CC1,8.41% (inactive),
CN(CCO)Cc1csc2ccc(Br)cc12,25.9% (inactive),
CC(=O)Nc1ccc(S(=O)(=O)N2CCN(S(=O)(=O)c3cccs3)CC2)cc1,-11.5% (inactive),
Cc1ccc(N2C(=O)C3C4C=CC(CC4)C3C2=O)cc1Br (stereo unspecified),0% (inactive),
O=C(CCl)Nc1cccc(CP(=O)(c2ccccc2)c2ccccc2)c1,,10.4 µM (active)
CN(C)/N=C/c1cn(-c2ccccc2)nc1-c1cccnc1,6.39% (inactive),
CC(CN1CCOCC1)c1ccccc1 (stereo unspecified),-5.89% (inactive),
O=C(CN(C(=O)c1csnn1)c1ccc(Br)cc1)NC1CCCC1,18.7% (inactive),
CCC(C)Sc1nc2c(cnn2-c2ccc(F)cc2)c(=O)[nH]1 (stereo unspecified),18.2% (inactive),
c1ccc(-n2ncc3c(N4CCCC4)ncnc32)cc1,9.64% (inactive),
CC(C)(C)c1ccc(C(=O)N2CCC(C(=O)N3CCCCC3)CC2)cc1,-7.27% (inactive),
